Screening data (PubChem BioAssay)
TRHR agonist-1 – activates the human TRH receptor; 360,000 tested, 0.18% active; TRHR cells, calcium flux fluo-8, FDSS agonist mode; activation, % at 2 µM; AID 493084; P34981; in the data active = activation above about 30%
Target sequence (P34981 whole entry, looked up): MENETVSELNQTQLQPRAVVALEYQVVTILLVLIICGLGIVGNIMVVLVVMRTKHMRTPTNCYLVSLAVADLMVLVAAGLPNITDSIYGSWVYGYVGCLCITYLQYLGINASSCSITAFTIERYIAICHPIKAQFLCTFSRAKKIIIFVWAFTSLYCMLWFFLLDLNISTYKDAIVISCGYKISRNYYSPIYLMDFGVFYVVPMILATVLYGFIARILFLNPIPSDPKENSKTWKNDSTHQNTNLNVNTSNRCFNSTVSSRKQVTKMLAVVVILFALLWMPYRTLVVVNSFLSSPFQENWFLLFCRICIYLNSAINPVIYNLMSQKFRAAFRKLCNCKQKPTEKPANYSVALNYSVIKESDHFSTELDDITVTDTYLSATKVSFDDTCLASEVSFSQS
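Read-out: compound-evoked intracellular calcium rise in TRHR cells, fluo-8 dye, kinetic FDSS fluorescence at 1 s/cycle following a 10-cycle baseline. Cells cultured overnight before dye loading (30 min–1.5 h, RT).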
D1 antag – blocks dopamine activation of the human D1 receptor; activity change, negative = inhibition, % at 10 µM; 360,000 tested, 3.2% active; HEK293 TREx D1 cells, calcium flux, dopamine EC80; active compounds read low; in the data active = activity change below about -30%
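Using tetracycline-induced force-coupled D1 Hek293 cells and a calcium dye, signals were followed for 180 s after compound, then for 180 s after EC80 dopamine, to detect inhibitors.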
TRHR enhancer-1 – allosteric enhancers of human TRH receptor; P34981; TRHR cells, fluo-8 calcium fluorescence, EC20 TRH enhancement; enhancement, % at 2 µM; 360,000 tested, 0.66% active; AID 493056; in the data active = enhancement above about 30%
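Enhancer read-out: after compound pinning and an initial kinetic agonist-mode read, an EC20 of TRH (10 nM final) was injected and fluo-8 calcium signal (Ex 480/Em 530) followed at 1 s/cycle for 100 cycles in TRHR-expressing cells.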
D1 potentiator – enhances dopamine response at the human D1 receptor; AID 504651; HEK293 TREx D1 cells, calcium flux, dopamine EC20 potentiation; potentiation, % at 10 µM; P21728; 360,000 tested, 0.036% active; in the data active = potentiation above about 30%
D1 agonist – activates the human D1 dopamine receptor; P21728; HEK293 T-REx D1 cells, calcium flux, agonist mode; activation, % at 2 µM; 360,000 tested, 1% active; in the data active = activation above about 30%
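Inducible HEK293 T-REx D1 cells, force-coupled to calcium signalling, were plated at 4000 cells/well with tetracycline and held overnight at 30 C. After no-wash calcium dye loading, compound-evoked calcium rise over 180 s flagged agonists.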
TRHR enhancer-2 – confirmation of human TRH receptor allosteric enhancers; shares compounds with TRHR enhancer-1; TRH receptor cell assay, enhancer confirmation qHTS; activity change, negative = inhibition, % at 46.1 µM; 970 tested, under 10 active; AID 493076;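 also: compound effect scored on response to added TRH at EC20 of 10 nM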
TRHR agonist-2 – confirmation of human TRH receptor agonists; shares compounds with TRHR enhancer-1; TRHR-expressing cells, agonist activation read-out; Potency, µM (titrated, usually from 46.1 µM), actives largely listed as activators; 970 tested, 8% active; AID 493078; also: nearly all actives have a fitted effect of over 75% in size
Each line names hits and unclear results; the compound was inactive in the other large screens (follow-up assays come after a bar, where shown). Hits are enriched below; roughly 4.6% of the tested compounds scored in any of these assays. Unless noted, calls follow the shape of the dose curve; as a rule, active = well fitted curve in the direction sought with a large enough effect; inconclusive = small, poorly fitted or top-dose-only effect, or another doubt; inactive = no such curve, though single readings can be large; an effect the other way counts as inactive or inconclusive.

C/C=C/C=N/Nc1nc(-c2ccc([N+](=O)[O-])cc2)cs1	none
CCOc1ccccc1NC(=O)NC1CC2CCCC(C1)N2Cc1nnnn1CCc1ccccc1 (stereo unspecified)	TRHR agonist-1 61 | TRHR enhancer-2 inactive | TRHR agonist-2 inactive
COc1ccc(NC(=O)c2ccc(-n3cccn3)c([N+](=O)[O-])c2)cc1	none
O=C(CNC(=O)c1ccc(F)cc1)c1ccc(Cl)cc1	D1 antag -33, TRHR enhancer-1 43 | TRHR enhancer-2 inactive | TRHR agonist-2 inactive
CC1(C)Oc2ccc(C(=O)NC3CCCCC3)cc2N(CC#N)C1=O	TRHR enhancer-1 46 | TRHR enhancer-2 inactive | TRHR agonist-2 inactive
C=CCc1cccc(OC)c1OCCOCCn1ccnc1	none
O=C(OCC(=O)N1CCN(c2ccccc2)CC1)c1ccc2ccccc2n1	TRHR enhancer-1 41 | TRHR enhancer-2 inactive | TRHR agonist-2 inactive
CCN(CC)CCN(C(=O)c1ccc2c(c1)CCCC2)c1nc2c(C)cccc2s1	TRHR agonist-1 38 | TRHR enhancer-2 inactive | TRHR agonist-2 inactive
CSc1cccc(NC(=O)OC2CCCCCCCCCCC2)c1	none
Cc1ccnc(N=Cc2nc(-c3ccccc3Br)oc2O)c1	none
CCCN1CCC(CCOc2ccccc2)(C(=O)OCC)CC1	TRHR enhancer-1 56 | TRHR enhancer-2 inactive | TRHR agonist-2 inactive
O=C(O/N=C/c1ccc2c(c1)OCO2)c1ccc([N+](=O)[O-])cc1	none
O=C(Nc1ccc(F)cc1F)c1ccc(-n2cnc3cccnc32)cc1	none
O=C(NCCN1C(=O)S/C(=C\c2ccccc2)C1=O)C1CCN(S(=O)(=O)c2cccs2)CC1	none
Cc1ccc(C)c(NC(=O)C[n+]2ccccc2)c1	TRHR enhancer-1 65 | TRHR enhancer-2 inactive | TRHR agonist-2 inactive
CC(=O)Nc1nc(-c2ccc([N+](=O)[O-])cc2)cs1	none
Cc1ccc(C(=O)C[n+]2cccc(C(N)=O)c2)cc1	none
O=S1(=O)[C@H]2CC3O[C@]2(C[C@@H]3c2ccc(F)cc2)CN1Cc1ccc(Cl)cc1	none
Cn1nccc1C(=O)Nc1sc2c(c1C(N)=O)CCCC2	TRHR agonist-1 32 | TRHR enhancer-2 inactive | TRHR agonist-2 inactive
COc1ccc(C2/C(=C(\O)c3ccc4c(c3)OCCO4)C(=O)C(=O)N2c2nc(C)c(C(C)=O)s2)cc1 (stereo unspecified)	TRHR enhancer-1 41 | TRHR enhancer-2 inactive | TRHR agonist-2 inactive
O=C(Cc1nc2ccccc2[nH]c1=O)c1ccccc1	TRHR agonist-1 31, D1 agonist 52 | TRHR enhancer-2 inactive | TRHR agonist-2 inconclusive
CN(C)c1ccc(/C=C/c2nc3ccccc3c(=O)[nH]2)cc1	TRHR agonist-1 59, D1 agonist 39 | TRHR enhancer-2 inconclusive | TRHR agonist-2 21µM
O=S(=O)(c1cccs1)N1CN(Cc2ccccc2)c2nc3ccccc3nc21	TRHR enhancer-1 56 | TRHR enhancer-2 inactive | TRHR agonist-2 inactive
O=S(=O)(NC1CCCCC1N1CCN(c2ccccc2F)CC1)c1ccc(Cl)cc1 (stereo unspecified)	TRHR agonist-1 33 | TRHR enhancer-2 inactive | TRHR agonist-2 inconclusive
Cc1ccccc1-n1c(C)cc(/C=N/Nc2ccc([N+](=O)[O-])cn2)c1C	none
COc1cc(C(C)=O)ccc1OCC(O)Cn1nc(C)c(Br)c1C (stereo unspecified)	none
CSc1nc(-c2ccc(Cl)cc2Cl)[nH]c(=O)c1C#N	none
c1ccc(-c2nc(N3CCCCCC3)c3ccccc3n2)nc1	none
CC(C)c1ccc(NS(=O)(=O)c2ccc3[nH]c(=O)ccc3c2)cc1	none
COc1ccc(Cn2nnnc2CN(CCCN2CCOCC2)Cc2cc3cc(OC)ccc3[nH]c2=O)cc1	TRHR enhancer-1 43 | TRHR enhancer-2 inactive | TRHR agonist-2 inactive
O=C(COc1ccc(Br)cc1)OCCN1CCCCC1	TRHR agonist-1 30 | TRHR enhancer-2 inactive | TRHR agonist-2 inactive
Cc1ccccc1NC(=O)/C=C/c1ccc([N+](=O)[O-])s1	none
COc1cccc(/C=C/c2nc(S(=O)(=O)c3ccccc3)c(N(C)C)o2)c1	none
COc1ccc(N2CCN(CC(=O)N3c4ccccc4CC3C)CC2)cc1 (stereo unspecified)	TRHR enhancer-1 41 | TRHR enhancer-2 inconclusive | TRHR agonist-2 inactive
Cc1cc(-c2nn(-c3ccccc3F)cc2CNCCc2cnc[nH]2)c(C)s1	TRHR enhancer-1 51 | TRHR enhancer-2 inactive | TRHR agonist-2 inactive
COc1ccc2nc(N=Nc3ccc(N(C)C)cc3)sc2c1	TRHR enhancer-1 86 | TRHR enhancer-2 inactive | TRHR agonist-2 inactive
CCCCNC(=O)C1CCN(C(=O)N2CC(C)Oc3ccc(Cl)cc32)CC1 (stereo unspecified)	none
Oc1oc(-c2cccc3ccccc23)nc1/C=N/c1nccs1	TRHR agonist-1 34, D1 agonist 44 | TRHR enhancer-2 inactive | TRHR agonist-2 inconclusive
Cn1nc(C(=O)Nc2nc3ccc(S(C)(=O)=O)cc3s2)ccc1=O	TRHR enhancer-1 45 (no result: D1 antag) | TRHR enhancer-2 inactive | TRHR agonist-2 inactive
[2H]C([2H])(CCOS(N)(=O)=O)c1ccccc1	TRHR enhancer-1 44 | TRHR enhancer-2 inactive | TRHR agonist-2 inconclusive
O=C(Nc1cccc2ncccc12)c1ccco1	TRHR enhancer-1 51 | TRHR enhancer-2 inactive | TRHR agonist-2 inactive
Cc1c(C)c2cc3c(C)coc3cc2oc1=O	TRHR enhancer-1 41 | TRHR enhancer-2 inactive | TRHR agonist-2 inactive
Fc1cccc(F)c1-n1c(CN2CCCC2)csc1=S	none
CCOC(=O)Cn1nnc(-c2cc(OC)c(OC)c(OC)c2)n1	none
Cc1ccc(NC(=O)COC(=O)C2CSC3(C)CCC(=O)N23)cc1S(=O)(=O)N1CCOCC1 (stereo unspecified)	D1 antag -38, TRHR enhancer-1 42 | TRHR enhancer-2 inactive | TRHR agonist-2 inactive
CCCCNS(=O)(=O)c1ccc(NC(=O)C(Sc2ccccc2)c2ccccc2)cc1 (stereo unspecified)	none | TRHR enhancer-2 inactive | TRHR agonist-2 inconclusive
Nc1nc(SCc2ccc(Cl)cc2Cl)nc2nc3c(cc12)CCCC3	none
CCO[C@H]1OC(C(=O)NC2CC2)=C[C@@H](C)[C@@H]1CCCO	TRHR enhancer-1 44 | TRHR enhancer-2 inactive | TRHR agonist-2 inactive
CCCCOc1ccc(C2C(=O)N(C3CCCCC3)CC(=O)N2CC2CCCO2)cc1 (stereo unspecified)	none
CCc1nn(C(CC)C(=O)NCc2ccc(F)cc2)c(=O)c2cc3occc3n12 (stereo unspecified)	none
